This note sets out measurements from PubChem BioAssay AID588493 (Sanford-Burnham Center for Chemical Genomics, 2011).

Hit rate of the full screen: of about 360,000 compounds, about 2,100 (0.58%) were called active.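 How the source made its calls: active means inhibition at 20 µM, scaled to each plate's controls, above about 33% (limit read from the data); inactive means the rest.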 The list comes from a sample in which actives are over-represented; it also holds similar structures and randomly drawn compounds.

This test deals with 26S proteasome non-ATPase regulatory subunit 14 (Homo sapiens) (UniProt O00487). The test is described as follows: inhibition of 26S proteasome subunit Rpn11 – biochemical, fluorescence polarization, uHTS, primary screen (AID 588493). The note with it: human 26S proteasome, Ub4-pepOG fluorescence polarization; at 20 µM; hits give high values; 20S core pre-blocked with epoxomicin. A general note: In fluorescence polarisation assays a small probe gives low polarisation when free and higher when bound to something large.
26S proteasome non-ATPase regulatory subunit 14 (Homo sapiens), sequence (O00487 whole entry, looked up): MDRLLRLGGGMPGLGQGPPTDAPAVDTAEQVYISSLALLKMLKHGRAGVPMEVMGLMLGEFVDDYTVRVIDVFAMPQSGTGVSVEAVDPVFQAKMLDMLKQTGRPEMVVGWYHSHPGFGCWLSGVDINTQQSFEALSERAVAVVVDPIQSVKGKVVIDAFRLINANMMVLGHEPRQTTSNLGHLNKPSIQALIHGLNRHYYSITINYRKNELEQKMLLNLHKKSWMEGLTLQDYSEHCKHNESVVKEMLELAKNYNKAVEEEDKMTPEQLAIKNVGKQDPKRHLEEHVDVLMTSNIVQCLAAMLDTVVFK
Consider `COc1ccc2c(c1)c(=Cc1ccc(N(C)C)cc1)c1cc(-c3ccccc3)[n+](C)n12`, for which the inhibition (as a rule, the change of the read-out against control, counted positive when it falls) was 59.4% (active).
For the molecule `COc1cccc(NC(=O)CC(c2ccc(OC(C)C)cc2)c2ccccc2OC)c1` (configuration not stated), the inhibition is -1.6% (inactive).
Consider `COCCCNC(=O)c1ccc(CNS(=O)(=O)c2ccc(NC(C)=O)cc2)cc1`, for which the inhibition is -1.2% (inactive).
As for `O=C1N=C(N2CCc3ccccc3C2)S/C1=C\c1ccc(O)cc1`, the inhibition is -9.2% (inactive).
On to `COC1=C/C(=C/c2c(N)n3nc(CC(=O)N4CCOCC4)sc3nc2=O)C=CC1=O`, for which the inhibition was 46.9% (active).
Next, `COc1ccc(CNC(=O)C(C)n2nc(C)c3c(C)n(-c4ccccc4)nc3c2=O)c(OC)c1` (configuration not stated): 0% (inactive); `CCOc1ccc(-n2c(SCC(=O)Nc3cc(C(=O)O)ccc3Cl)nc3ccccc3c2=O)cc1`: 2.7% (inactive).
`COc1ccc(C2CC(c3ccccc3)=NN2C(=O)c2ccc(Cl)c([N+](=O)[O-])c2)cc1` (configuration not stated): the inhibition was -5% (inactive).
As to `Cc1ccc2c(c1)nnc1nnc(SCC(=O)O)n12`, the inhibition is -12% (inactive).
For the molecule `COC(=O)Cc1csc(/N=C/c2c(O)n(-c3cccc(C(F)(F)F)c3)c(=O)c3ccccc23)n1`, the inhibition was 33.4% (inactive).
For the molecule `CCN(C(=O)COc1ccc(C(=O)c2ccccc2)cc1)c1ccccc1`, the inhibition was -0.2% (inactive).
Take `CCCCCOc1ccc(/C=C/C(=O)NCCc2nc3ccccc3[nH]2)cc1OC`: the inhibition is -4.2% (inactive).
`COc1ccc(-c2ccnc(SCC(=O)N3CCOCC3)n2)cc1`: the inhibition is -4% (inactive).
Next, `COc1ccc(-n2c(SCC(=O)Nc3sc4c(c3C#N)CCCC4)nnc2-c2ccc(O)cc2)cc1`: 59.6% (active).
The value for `Cc1cc2nc(-c3ccco3)c(Cc3cccc(F)c3)n2c(C)c1Br` was 11.6% (inactive).
On to `CCOc1ccc2nc(C(=O)N3CCCC(C)C3)sc2c1` (configuration not stated), for which the inhibition is -2.7% (inactive).
The value for `CC(C)(C)NC(=O)CSC(=Nc1ccccc1F)NC#N` was 45.6% (active); that for `O=C1Nc2ccc(Br)cc2/C1=N/N=C/C1=C(N2CCOCC2)C(=C\c2ccccc2)/CC1` was 8% (inactive); that for `CCOC(=O)c1ccc(-n2c(CCC(=O)O)ccc2-c2ccccc2)cc1` was 1.9% (inactive).
Take `CCOC(=O)CSc1nnc(CNC(=O)Cc2ccccc2)n1-c1ccccc1OC`: the inhibition is 0.1% (inactive).
Next, `Cc1cc(C)nc(NC2=NCC(=O)N2c2ccc(Cl)cc2)n1`: 4.1% (inactive).
Next, `CCC[C@@H]1C[C@@]1(CCC)[C@@H](NC(=O)c1ccccc1)c1ccc(C(=O)OC)cc1`: -3.6% (inactive).
In the case of `Cc1cccc(OCC(=O)NCCNC(=O)c2cccnc2)c1`, the inhibition is 2.9% (inactive).
For `Cc1ccc(N=Cc2c(O)cc(C)oc2=O)c(C)c1`, the inhibition was 40.7% (active).
For the molecule `CCCCc1nc(NCCN)c(C#N)c2c1CSC(C)(C)C2`, the inhibition was 0.8% (inactive).
Next, `CCc1c(C)[nH]c(=S)c(C#N)c1C`: -1.9% (inactive); `Cc1ccc(OCCCC(=O)Nc2ccc(N3CCOCC3)cc2)cc1`: 1.7% (inactive); `Cc1ccc(Cl)cc1NC(=O)COC(=O)C1CCCCC1`: -8.8% (inactive).
The value for `O=C(Cc1ccc(F)cc1)N1CCN=C1SCc1cccc([N+](=O)[O-])c1` was 3% (inactive); that for `CCn1cc(C(=O)OCC(=O)Nc2cccc(C)c2)c(=O)c2ccc(C)nc21` was -1.5% (inactive); that for `CC(=O)n1cc([C@H]2C=C(C(=O)N3CCOCC3)O[C@@H](OCc3ccc(CO)cc3)C2)c2ccccc21` was 3.9% (inactive).
Next, `O=C(N1CCOCC1)N1CCOCC1`: -1.2% (inactive).
In the case of `CCCS(=O)(=O)N1CCCC(C(=O)NCc2ccco2)C1` (configuration not stated), the inhibition was 34.7% (active).
Next, `CC(Sc1nc2c([nH]c3ccccc32)c(=O)n1C)c1ccccc1` (configuration not stated): -0.4% (inactive); `COc1ccc2[nH]c(=O)c(CNc3ccc(C)c(C)c3)cc2c1`: -2.9% (inactive); `O=C(Nc1c[nH]c(=O)[nH]c1=O)OCc1ccccc1`: -11.5% (inactive).
Next, `O=C(O)c1ccc(NN=CC2=C(N3CCOCC3)/C(=C/c3ccccc3)CC2)cc1`: 51.4% (active); `COc1cccc2c1OCC1COc3c(c(=O)n(C)c(=O)n3C)C21` (configuration not stated): -1.5% (inactive); `Cc1ccc(OCC(=O)NCCCNC(=O)c2cccnc2)cc1C`: 0.1% (inactive).
Next, `Cc1ccc(Nc2nc(Cl)c(C=O)s2)cc1`: 108% (active); `O=C(Nc1ccc(N2CCN(C(=O)C3CC3)CC2)cc1)c1cccs1`: 0.2% (inactive).
As for `Cc1ccc(NC(=O)COc2ccc(/C=N\NC(=O)c3cccnc3)cc2)cc1C`, the inhibition was 91% (active).
Next, `Cc1cc(OCC(=O)N(C)c2c(N)n(Cc3ccccc3)c(=O)[nH]c2=O)c(C(C)C)cc1Cl`: -1.8% (inactive).
Next, `O=C(NNc1c2ccccc2nc2ccccc12)c1cc2ccccc2cc1O`: -5.5% (inactive); `CC(C)NC(=O)NC(=O)COC(=O)c1ccc(NC(=O)CC#N)cc1`: -1.1% (inactive).
The value for `Cc1nc2ccccc2n1C(=O)N1CCOCC1` was 58.5% (active); that for `COc1ccc(NC(=O)Cn2nnc(C(=O)NCCc3ccc(OC)c(OC)c3)c2N)cc1` was 7% (inactive); that for `c1csc(-c2nnc(COc3ccc4c(c3)OCO4)o2)c1` was -8.5% (inactive).
For the molecule `COc1cccc(CN(C)CC(=O)Nc2sc3c(c2C#N)CCC3)c1`, the inhibition was 18% (inactive).
The value for `CCC(=C/c1sc2ccc3ccccc3c2[n+]1C)/C=C1\Sc2ccc3ccccc3c2N1C` was 70% (active); that for `CC(C)c1c(C(=O)N/N=C/c2ccccc2C(=O)O)nnn1-c1nonc1N` was -1.4% (inactive); that for `Cc1nnc(N/N=C/c2ccccn2)[nH]c1=O` was 6.9% (inactive).
In the case of `CCCNC(=O)C1(C)CCN(C(=O)c2ccccc2OC(F)(F)F)C1` (configuration not stated), the inhibition is -2.7% (inactive).
Next, `COc1ccc(Cl)cc1NC(=O)COC(=O)c1ccc(Br)o1`: -3.1% (inactive); `CCn1c(-c2cc(OC)ccc2OC)csc1=Nc1c(C)n(C)n(-c2ccccc2)c1=O`: 1.2% (inactive).
Consider `COc1cccc(-c2nn(-c3ccccc3)cc2/C=C(\C#N)C(=O)NCCCn2ccnc2)c1`, for which the inhibition was 56% (active).
As to `COc1ccc(-c2cn(-c3ccc(C)cc3)c(=O)n2CC(=O)Nc2ccc(OC)c(OC)c2)cc1`, the inhibition was 6.4% (inactive).
